Active and inactive are the calls of the source.

The nature of experiment [1]: E. coli DRC41 culture turbidity changes, primary screen, E. coli filamentation inducer project, strain DRC41, OD650, 48 h (AID 1152).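 Note: E. coli MC1000 strain DRC41 lacking acrAB efflux pump and sulA.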 Particulars: E. coli DRC41 (acrAB sulA), higher = more signal, called active from +8 up or from −8 down.
Experiment [2] in a line: small-molecule binders of probe aLefty1, primary screen, biochemical, small-molecule microarray, 635/667 nm fluorescence (AID 1153).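 Note: score merges spot fluorescence with signal-to-noise ratio from the scanned slide images.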 Conditions: higher = more signal.
Experiment [3] in a line: PSAC antagonists in infected red cells, primary screen, cell-based, P. falciparum Indochina, OD700, 1 h (AID 1154). Particulars: P. falciparum Indochina infected RBC osmotic lysis, higher = more signal, called active from +8 up or from −8 down.
Experiment [4] is described as follows: PSAC antagonists in infected red cells, primary screen, cell-based, P. falciparum Indochina, OD700, 2 h (AID 1155).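 Note: lysis reports solute entry through the parasite surface anion channel PSAC; channel blockers reduce lysis of infected cells.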 Conditions: P. falciparum Indochina infected erythrocytes, osmotic lysis OD700; higher = more signal, called active from +8 up or from −8 down.
Experiment [5] can be described thus: osmotic lysis modulators in infected erythrocytes, primary screen, PSAC antagonist project, cell-based, P. falciparum Indochina, OD700, 3 h (AID 1156). Particulars: higher = more signal, called active from +8 up or from −8 down.
The nature of experiment [6]: PSAC antagonists in infected red cells, primary screen, cell-based, P. falciparum Indochina, OD700, 18 h (AID 1157). Conditions: P. falciparum Indochina infected erythrocytes, osmotic lysis OD700, 18 h; higher = more signal, called active from +8 up or from −8 down.
Experiment [7] can be described thus: modulators of S6 phosphorylation in cells, primary screen, cell-based, A549, cytoblot, luminescence, serum-stimulated (AID 1158).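 Note: serum-stimulated A549 lung adenocarcinoma cells; signal is phosphorylated S6 detected by cytoblot immunostaining with HRP secondary.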 Particulars: A549 phospho-S6 cytoblot, 5 h, higher = more signal.
Experiment [8] addresses NADPH oxidase 2 (Homo sapiens) (UniProt P04839). The experiment in a line: NOX2-dependent H2O2 signal modulators, primary screen, NOX inhibitor project, cell-based, HEK293-NOX2, PMA-stimulated, Amplex Red fluorescence (AID 1159). Note: test concentration not given here. Particulars: 45 min, higher = more signal, called active from +8 up or from −8 down.
The target in experiment [9] is NADPH oxidase 4 (Homo sapiens) (UniProt Q9NPH5). The experiment in a line: NOX4-dependent H2O2 signal modulators, primary screen, NOX inhibitor project, cell-based, HEK293-NOX4, tetracycline-induced, Amplex Red fluorescence (AID 1160). Conditions: 45 min, higher = more signal, called active from +8 up or from −8 down.
Sequence of NADPH oxidase 4 (Homo sapiens) (Q9NPH5 whole entry, looked up): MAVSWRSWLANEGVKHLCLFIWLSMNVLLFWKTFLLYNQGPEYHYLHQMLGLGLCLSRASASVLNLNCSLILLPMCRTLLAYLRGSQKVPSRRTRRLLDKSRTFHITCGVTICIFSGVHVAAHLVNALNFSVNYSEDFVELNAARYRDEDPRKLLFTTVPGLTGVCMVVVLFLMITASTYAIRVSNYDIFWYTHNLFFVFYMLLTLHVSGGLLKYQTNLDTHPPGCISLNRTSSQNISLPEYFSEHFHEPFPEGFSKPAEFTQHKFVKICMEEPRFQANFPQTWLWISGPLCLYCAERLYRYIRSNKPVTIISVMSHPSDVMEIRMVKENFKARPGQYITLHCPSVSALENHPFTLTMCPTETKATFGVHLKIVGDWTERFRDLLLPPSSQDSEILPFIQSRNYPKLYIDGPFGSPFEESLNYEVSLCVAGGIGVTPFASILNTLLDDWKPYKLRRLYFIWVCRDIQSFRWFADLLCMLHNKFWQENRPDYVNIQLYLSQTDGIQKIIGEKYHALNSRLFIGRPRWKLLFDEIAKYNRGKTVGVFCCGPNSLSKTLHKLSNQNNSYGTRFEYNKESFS
Experiment [10] deals with NADPH oxidase 5 (Homo sapiens) (UniProt Q96PH1). The experiment is described as follows: NOX5-dependent H2O2 signal modulators, primary screen, NOX inhibitor project, cell-based, HEK293-NOX5, Amplex Red fluorescence (AID 1161). Conditions: HEK293-NOX5, ionomycin, 45 min, higher = more signal.
Sequence of NADPH oxidase 5 (Homo sapiens) (Q96PH1 whole entry, looked up): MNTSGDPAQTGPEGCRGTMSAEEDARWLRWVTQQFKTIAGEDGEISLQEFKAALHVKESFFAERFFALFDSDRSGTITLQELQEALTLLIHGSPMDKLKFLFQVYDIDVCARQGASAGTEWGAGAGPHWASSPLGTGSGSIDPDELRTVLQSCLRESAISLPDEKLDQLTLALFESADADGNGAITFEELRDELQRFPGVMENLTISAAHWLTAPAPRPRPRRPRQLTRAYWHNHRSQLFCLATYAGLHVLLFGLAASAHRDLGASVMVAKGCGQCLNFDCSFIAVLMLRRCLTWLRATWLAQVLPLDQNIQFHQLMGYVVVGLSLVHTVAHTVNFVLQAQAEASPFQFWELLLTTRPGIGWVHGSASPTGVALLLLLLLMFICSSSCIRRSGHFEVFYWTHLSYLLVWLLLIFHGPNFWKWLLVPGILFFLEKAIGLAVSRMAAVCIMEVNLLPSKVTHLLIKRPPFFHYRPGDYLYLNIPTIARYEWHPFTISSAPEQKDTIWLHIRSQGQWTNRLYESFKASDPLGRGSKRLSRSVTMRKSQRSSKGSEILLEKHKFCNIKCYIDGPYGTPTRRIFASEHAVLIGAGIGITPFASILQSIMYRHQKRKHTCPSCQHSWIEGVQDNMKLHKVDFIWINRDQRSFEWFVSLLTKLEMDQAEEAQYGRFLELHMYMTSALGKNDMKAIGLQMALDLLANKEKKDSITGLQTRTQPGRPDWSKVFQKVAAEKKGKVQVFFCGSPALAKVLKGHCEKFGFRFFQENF
The nature of experiment [11]: A549 cell viability effects, profiling panel, calcein-AM fluorescence, 48 h, basal (AID 1162). Note: test concentration not given here. Conditions: higher = more signal.
The nature of experiment [12]: adipocyte viability effects, profiling panel, cell-based, 3T3-L1 adipocytes, calcein-AM fluorescence, 48 h, basal (AID 1163). Note: test concentration not given here. Conditions: 3T3-L1 adipocytes viability, higher = more signal.
Experiment [13] is described as follows: HepG2 cell viability effects, profiling panel, calcein-AM fluorescence, 48 h, basal (AID 1164). Note: test concentration not given here. Conditions: higher = more signal.
A short description of experiment [14]: MM1S cell viability effects, profiling panel, calcein-AM fluorescence, 48 h, basal (AID 1165).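 Note: viability of MM1S multiple myeloma cells under basal unstimulated conditions; test concentration not given here.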 Particulars: higher = more signal.
The nature of experiment [15]: basal RPMI8226 viability, no added stimulus, profiling panel, cell-based, calcein-AM fluorescence, 48 h, PK04 Diversity Set (AID 1166).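 Note: cells grown under basal conditions without added stimulus; test concentration not given here.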 Conditions: RPMI8226 myeloma viability, higher = more signal.
A short description of experiment [16]: basal HepG2 mitochondrial membrane potential changes, profiling panel, cell-based, JC-1 fluorescence, 24 h, 100 nL compound (AID 1167). Note: test concentration not given here. Conditions: higher = more signal.
Experiment [17] is described as follows: basal 3T3-L1 adipocyte mitochondrial potential changes, profiling panel, cell-based, JC-1 fluorescence, 3T3-L1 adipocytes, 24 h, 100 nL compound (AID 1168). Note: test concentration not given here. Particulars: JC-1 mitochondrial fluorescence, higher = more signal, called active from +8 up or from −8 down.
The nature of experiment [18]: basal RPMI8226 mitochondrial membrane potential changes, profiling panel, cell-based, JC-1 fluorescence, 24 h, 100 nL compound (AID 1169). Note: test concentration not given here. Conditions: RPMI8226 myeloma, JC-1 mitochondrial potential fluorescence, higher = more signal.
Experiment [19] is described as follows: basal MM1S mitochondrial membrane potential changes, profiling panel, cell-based, JC-1 fluorescence, 24 h, 100 nL compound (AID 1170). Note: test concentration not given here. Particulars: higher = more signal.
Experiment [20] in a line: A549 lung cancer cell viability effects, profiling panel, resazurin fluorescence, 24 h, PK04 Diversity Set (AID 1171). Note: test concentration not given here. Conditions: higher = more signal, called active from +8 up or from −8 down. (Alamar Blue is a resazurin reagent that responds to reducing activity.)

Sequence of NADPH oxidase 2 (Homo sapiens) (P04839 whole entry, looked up): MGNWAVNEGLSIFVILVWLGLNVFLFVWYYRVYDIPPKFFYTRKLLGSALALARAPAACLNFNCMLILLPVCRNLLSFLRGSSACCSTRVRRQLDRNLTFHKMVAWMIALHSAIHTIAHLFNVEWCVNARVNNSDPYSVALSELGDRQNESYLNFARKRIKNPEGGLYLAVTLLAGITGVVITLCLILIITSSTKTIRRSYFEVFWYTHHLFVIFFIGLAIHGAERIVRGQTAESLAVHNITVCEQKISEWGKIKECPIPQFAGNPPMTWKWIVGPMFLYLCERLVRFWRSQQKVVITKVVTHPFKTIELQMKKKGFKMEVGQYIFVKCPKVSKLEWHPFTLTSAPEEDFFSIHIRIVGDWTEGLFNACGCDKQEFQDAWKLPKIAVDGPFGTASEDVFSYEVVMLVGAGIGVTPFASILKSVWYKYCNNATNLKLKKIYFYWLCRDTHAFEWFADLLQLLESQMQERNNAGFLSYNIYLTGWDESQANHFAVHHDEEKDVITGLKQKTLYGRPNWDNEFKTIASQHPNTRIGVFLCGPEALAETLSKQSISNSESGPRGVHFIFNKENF

As to `COC(=O)[C@@]1(Cc2ccccc2)[C@H]2c3cc(C(=O)N(C)C)n(Cc4ccc(O)c(OC)c4)c3C[C@H]2CN1C(=O)c1ccccc1`, the z-score in experiment [1] was -0.404 (inactive); in [3] it was 2.41 (inactive); in experiment [4], -0.214 (inactive); in experiment [5], 0.158 (inactive); in experiment [6], -1.32 (inactive); in [7] it was 1.67. Also, the z-score is -4.69 (inactive) in experiment [8]; -6.03 (inactive) in [9]; -6.08 in experiment [10]; -0.927 in [11]; 1.68 in experiment [12]; 0.0419 in experiment [13]. The z-score is -0.494 in experiment [14]; -1.26 in experiment [15]; 2.19 in experiment [16]; -0.485 (inactive) in experiment [17]; -0.671 in experiment [18]; -1.47 in experiment [19]. Further, the z-score in experiment [20] was 0.349 (inactive). The compound also had a composite z-score in experiment [2] of 0.774.
Consider `CCC[C@@H]1C[C@@]1(CCC)[C@@H](NC(=O)c1cccs1)c1ccc(Cl)cc1`, for which the z-score in [1] was -0.26 (inactive); in experiment [3] it was -0.119 (inactive); in experiment [4], -0.639 (inactive); in experiment [5], 0.307 (inactive); in experiment [6], 0.0519 (inactive); in experiment [7], -0.392. Also, the z-score in experiment [8] is -1.47 (inactive); in [9], -0.556 (inactive); in [10], 0.684; in [11], -0.162; in experiment [12] it was -0.608; in [13], -0.892. For the same compound, the z-score is -2.77 in experiment [14]; -4.78 in [15]; -0.52 in [16]; 0.028 (inactive) in [17]; -0.000314 in experiment [18]; -0.386 in [19]. Moreover, the z-score in experiment [20] is 4.94 (inactive). The composite z-score in experiment [2] was 0.0319.
As to `CN(C)CCCN1C(=O)[C@@]2(Cc3ccccc31)c1ccccc1C(=O)N(Cc1ccccc1)[C@H]2c1ccc(CO)cc1`, the z-score was 0.0234 (inactive) in experiment [1]; -0.0561 (inactive) in [3]; -0.952 (inactive) in [4]; 0.182 (inactive) in [5]; -1.33 (inactive) in experiment [6]; 2.05 in experiment [7]. Moreover, the z-score in [8] was -2.34 (inactive); in experiment [9], -2.82 (inactive); in experiment [10], -2.96; in [11] it was 0.483; in experiment [12], 1.16; in experiment [13] it was 0.128. Also, the z-score is 0.38 in [14]; -2.79 in experiment [15]; 0.343 in [16]; -0.407 (inactive) in [17]; -0.484 in [18]; -1.28 in experiment [19]. Besides, the z-score in experiment [20] is 0.726 (inactive). This compound also came in with a composite z-score in [2] of -0.193.
In the case of `COc1cc2c(cc1OC)CN(C(=O)[C@@H]1[C@H]3C(=O)O[C@H](c4ccccc4)[C@H](c4ccccc4)N3[C@H](c3ccc(O)cc3)[C@@]13C(=O)Nc1ccc(C#CCNC(N)=O)cc13)CC2`, the z-score in experiment [1] was 0.108 (inactive); in experiment [3], 1.1 (inactive); in [4], 0.218 (inactive); in [5] it was -0.83 (inactive); in [6] it was -0.0717 (inactive); in [7] it was -0.419. Further, the z-score in experiment [8] is 0.842 (inactive); in [9], 0.157 (inactive); in [10], 0.432; in experiment [11] it was 0.434; in experiment [12] it was 0.0878; in experiment [13], -0.659. Besides, the z-score is 0.454 in experiment [14]; -0.375 in [15]; -1.55 in [16]; -0.628 (inactive) in experiment [17]; -0.0414 in [18]; -0.375 in experiment [19]. The z-score in experiment [20] was 0.795 (inactive). In experiment [2], this compound returned a composite z-score of 0.231.
With `C=CCC(OC(C)=O)[C@@H]1[C@@H](N(Cc2ccc(-c3ccccc3)cc2)C(=O)Cc2ccc(OC)cc2)c2cc(OCCCO)ccc2N1C(=O)c1ccc(-c2ccccc2)cc1` (stereo not given in full), the z-score in experiment [1] was 0.769 (inactive); in experiment [3] it was 1.09 (inactive); in experiment [4], 0.969 (inactive); in experiment [5], 0.0304 (inactive); in experiment [6], 0.406 (inactive); in [7] it was 1. The z-score is 0.713 (inactive) in [8]; 0.878 (inactive) in [9]; 2.49 in [10]; 0.817 in [11]; 0.397 in [12]; 1.3 in experiment [13]. The z-score in experiment [14] was 0.366; in experiment [15], 0.368; in experiment [16], 3.34; in experiment [17], 0.269 (inactive); in experiment [18], 0.298; in experiment [19] it was 0.494. Also, the z-score in experiment [20] is 1.21 (inactive). The same compound displayed a composite z-score in experiment [2] of 0.587.
As to `NC(=O)NCC#Cc1ccc2c(c1)[C@]1(C(=O)N2)[C@H](c2ccc(O)cc2)N2[C@H](c3ccccc3)[C@H](c3ccccc3)OC(=O)[C@H]2[C@@H]1C(=O)NC[C@H](O)c1ccccc1`, the z-score in experiment [1] is 0.578 (inactive); in experiment [3] it was -0.0501 (inactive); in experiment [4] it was 0.647 (inactive); in experiment [5], 0.223 (inactive); in [6] it was 0.363 (inactive); in experiment [7], -0.328. Besides, the z-score in experiment [8] is 0.251 (inactive); in [9], -0.258 (inactive); in [10], -0.0927; in experiment [11], 0.544; in experiment [12], 0.192; in experiment [13], -0.0875. In addition, the z-score in experiment [14] is -0.106; in experiment [15] it was 0.0231; in [16], 0.163; in experiment [17], -0.0491 (inactive); in experiment [18] it was -0.888; in experiment [19], 0.481. Also, the z-score in experiment [20] is 0.716 (inactive). In experiment [2], this compound registered a composite z-score of -0.316.
With `CCCc1cc2c(n1Cc1ccc(OC)cc1)C(C)C1CN(C(=O)c3ccccc3)C(C)(C(=O)OC)C21` (stereo not given), the z-score in experiment [1] was -2.02 (inactive); in experiment [3] it was 3.99 (inactive); in experiment [4], 0.713 (inactive); in experiment [5] it was 1.27 (inactive); in experiment [6], 0.25 (inactive); in experiment [7], -0.57. The z-score is -1.55 (inactive) in experiment [8]; -3.23 (inactive) in [9]; -3.28 in experiment [10]; -0.923 in [11]; 0.431 in experiment [12]; -0.815 in experiment [13]. The z-score in experiment [14] is -2.74; in experiment [15], -4.66; in experiment [16], 2.08; in experiment [17] it was -1.82 (inactive); in experiment [18], -0.157; in [19], -1.61. The z-score in experiment [20] is -0.535 (inactive). In [2], this compound yielded a composite z-score of 1.1.
As to `C[C@H]1ON(c2ccccc2)[C@@H](c2ccccc2)[C@@H]1C(=O)N1C(=O)OC[C@@H]1c1ccccc1`, the z-score in experiment [1] is 0.319 (inactive); in experiment [3], 1.66 (inactive); in experiment [4], 0.895 (inactive); in experiment [5], -0.372 (inactive); in [6], 0.28 (inactive); in experiment [7], 0.238. For the same compound, the z-score in experiment [8] was 0.198 (inactive); in experiment [9], -0.28 (inactive); in [10], -0.654; in experiment [11], -0.279; in experiment [12] it was 0.261; in [13], -0.941. For the same compound, the z-score in experiment [14] is 0.608; in [15] it was -0.144; in experiment [16], -1.24; in [17], 0.46 (inactive); in experiment [18], 0.488; in [19], -0.127. Also, the z-score in [20] is 0.535 (inactive). The compound further displayed a composite z-score in [2] of -0.0141.

(Values after PubChem BioAssay.)
